Assay outcomes from PubChem BioAssay.
In the library only some 0.86% were active in any assay of this set; here they are far more common.
TAR Tat displ – HIV-1 TAR-Tat binding disruption | HIV-1 TAR RNA, Tat peptide displacement FRET; active compounds read high | z-score (concentration not given with the values) | 100,000 compounds, 0.6% hits | AID 1259389; active means z-score of 3 or more in at least 2 runs
CDC25B CDK2 inh – human CDC25B-CDK2/CyclinA binding inhibition. P30305+P24941. HTRF CDC25B-CDK2/CyclinA binding, anti-His/anti-Flag; active compounds read high. z-score (test concentration not listed). 94,000 compounds, 0.72% hits; in the data active means z-score above about 3.2
Of the large screens only hits and unclear results are named; the others gave an inactive call.

O=C1CCCc2cc(S(=O)(=O)N3CCC(CN4CCc5ccccc5C4)CC3)ccc2N1	none (no result: CDC25B CDK2 inh)
Cc1ccc2nc3c(cc2c1)CCN3C(=O)c1ccccc1	none
Cc1noc(C(=O)NCC(C)C)c1Cl	none
O=C1c2cccnc2C(=O)N1Cc1ccc(F)cc1S(=O)(=O)Nc1ccc(-c2ccno2)cc1	none (no result: CDC25B CDK2 inh)
CCN1C(=O)c2cccc3c(NC(=O)c4ccc(Cl)s4)ccc1c23	CDC25B CDK2 inh 16 (no result: TAR Tat displ)
CC1=C(c2ccc(C)c(C)c2)S(=O)(=O)N=C1Nc1ccc(Cc2ccncc2)cc1	none
CCC(=O)n1/c(=N/C(=N)N)nc(C)c2ccc(C)cc21	CDC25B CDK2 inh 9.03 (no result: TAR Tat displ)
Cn1cc(S(=O)(=O)c2ccccc2)c(=O)c2cc(F)ccc21	TAR Tat displ 21
O=C(Cn1ncc2c1-c1ccccc1OC2)N1CCCC1	none (no result: TAR Tat displ)
OCCOCCNc1ncnc2c1c(-c1ccccc1)cn2-c1ccc(Cl)cc1	none (no result: TAR Tat displ)
N#Cc1nc(/C=C/c2ccc(F)cc2)oc1N1CCN(C(=O)c2cccc(F)c2)CC1	none
Clc1ccc(-c2nnc(-c3ccccc3)o2)cc1	none
O=C1CC(c2ccco2)Cc2[nH]c(=O)c(-c3nc(-c4ccccc4)cs3)cc21 (stereo not drawn)	CDC25B CDK2 inh 17
CC1(C)Cc2ccccc2C(NC(=O)NC2CCCC2)=C1C#N	none
CCCn1c(=O)c2sccc2n2c(CCCC(=O)NC3CCCCC3C)nnc12 (stereo not drawn)	none (no result: CDC25B CDK2 inh)
CC1Cc2cc(S(=O)(=O)Nc3ccc(Cl)cc3)ccc2N1C(=O)C1CCC1 (stereo not drawn)	none (no result: CDC25B CDK2 inh)
Cc1ccc(CNc2ccc3c(c2)nc(C)n3C)cc1	none
CC1CCC(NC(=O)C2(C)Cn3c(cc4occc43)C(=O)N2C2CCCCC2)CC1 (stereo not drawn)	TAR Tat displ 5.4 (no result: CDC25B CDK2 inh)
CCc1cc2c(N(C)c3ccc(F)cc3)ncnc2s1	none (no result: CDC25B CDK2 inh)
CN(C)S(=O)(=O)c1ccc2nc(NC(=O)c3cc4ccccc4o3)sc2c1	none (no result: CDC25B CDK2 inh)
CCN(CC)c1ccc(Nc2nc(-c3sc(N)nc3C)cs2)cc1	TAR Tat displ 5.68
COCCCNC(=O)CCC(=O)N1CCCn2nc(C)cc21	none (no result: CDC25B CDK2 inh)
CC(C)CCN1CSC2=C(C#N)C(c3ccc(F)cc3)CC(=O)N2C1 (stereo not drawn)	CDC25B CDK2 inh 5.02
O=S(=O)(Nc1ccc(O)c(-c2c(O)ccc3ccccc23)c1)c1ccc(Cl)cc1	none
CCCCC(=O)Nc1ccc2nc(NS(C)(=O)=O)sc2c1	none (no result: CDC25B CDK2 inh)
N#CC1=C2SCN(Cc3ccco3)CN2C(=O)CC1c1ccc(OCc2ccccc2)cc1 (stereo not drawn)	none
O=C(NCc1ccco1)c1ccc2c(=O)[nH]c3c(C(=O)NC4CCCC4)sc(=S)n3c2c1	TAR Tat displ 16 (no result: CDC25B CDK2 inh)
Cc1ccc(-c2c(N3CCN(c4cccc(C)c4C)CC3)c(=O)c2=O)cc1C	none (no result: CDC25B CDK2 inh)
COC(=O)c1c(N)n(-c2ccc(OC)c(OC)c2)c2nc3ccccc3nc12	CDC25B CDK2 inh 10
Cc1cc(-c2ccc(S(=O)(=O)NCc3cccc(Br)c3)s2)on1	none (no result: CDC25B CDK2 inh)
Cc1nc2sccn2c(=O)c1NC(=O)c1ccco1	none (no result: CDC25B CDK2 inh)
Cc1cc2n(n1)CCC(=O)N2CC(=O)NCCCOC(C)C	none (no result: CDC25B CDK2 inh)
Nc1ccc2nc(/C=C/c3ccccc3)[nH]c2c1	none
Clc1ccccc1-c1ccc(-c2nn3c(-c4ccco4)nnc3s2)o1	CDC25B CDK2 inh 15
O=C1c2ccccc2-c2onc3c(N4CCCCC4)cc(NCCN4CCCC4)c1c23	none
O=C(COC(=O)c1ccco1)c1ccc(Cl)cc1	none (no result: TAR Tat displ)
Cc1c(C(=O)O)sc2ncnc(NCc3cccs3)c12	TAR Tat displ 9.8 (no result: CDC25B CDK2 inh)
CCOC(=O)N1CCc2c(sc3c2C(=O)NC(c2ccc(OC)cc2)N3)C1 (stereo not drawn)	CDC25B CDK2 inh 16
O=c1[nH]c(Nc2ccccc2)cc2ccccc12	CDC25B CDK2 inh 16
O=C(O)c1cc2ccccc2c(=O)[nH]1	none (no result: CDC25B CDK2 inh)
O=C1c2ccccc2-c2onc3c(N4CCCCC4)cc(NCCN4CCOCC4)c1c23	TAR Tat displ 6.42
Cc1cc(C)c(NC(=O)CC(C)S(=O)(=O)c2ccc3c(c2)NC(=O)C(C)S3)c(C)c1 (stereo not drawn)	none (no result: CDC25B CDK2 inh)
Cc1sc2ncnc(Nc3ccc4c(c3)OCO4)c2c1C	none (no result: CDC25B CDK2 inh)
COc1ccc(-n2nnc(S(=O)(=O)c3ccc(C)c(C)c3)c2C)cc1Cl	none
CC(C)(CC(=O)NCCN1CCc2ccccc2C1)CC1=NS(=O)(=O)c2ccccc2N1	none (no result: CDC25B CDK2 inh)
O=C(c1ccccc1)C1CCN(C(=O)CS(=O)(=O)c2ccc(Cl)cc2)CC1	none (no result: TAR Tat displ)
O=C1CSC(c2cccc(NS(=O)(=O)c3ccc(Cl)cc3)c2)N1 (stereo not drawn)	none (no result: CDC25B CDK2 inh)
Cc1ccc(C)n1-c1ccc(Br)cc1C(=O)O	TAR Tat displ 18.6
CSc1ccc(C2CC(=O)N3CN(c4ccccc4F)CSC3=C2C#N)cc1 (stereo not drawn)	none
COc1ccc(Br)cc1C1CC(=O)N2CN(c3ccccc3OC)CSC2=C1C#N (stereo not drawn)	CDC25B CDK2 inh 6.2
Cc1nn2cnnc2c(C)c1CCC(=O)NCc1ccc2c(c1)OCO2	none (no result: CDC25B CDK2 inh)
COc1cccc(C2CC(=O)N3CN(CCCc4ccccc4)CSC3=C2C#N)c1 (stereo not drawn)	CDC25B CDK2 inh 4.95
COc1cc(/C=C/C(=O)/C=C/c2cc(OC)c(OC)c(OC)c2)cc(OC)c1OC	none (no result: TAR Tat displ)
COc1cc(C2CC(=O)N3CN(C)CSC3=C2C#N)ccc1OCc1ccccc1 (stereo not drawn)	CDC25B CDK2 inh 4.08
CCCCCCCCCCn1c(SCC(N)=O)nc2c1c(=O)[nH]c(=O)n2C	none (no result: TAR Tat displ)
CCOC(=O)c1c(S(=O)(=O)Nc2ccccc2)c(C)n(C)c1C	none (no result: CDC25B CDK2 inh)
Cc1cccn2c(=O)cc(COc3ccc(NS(=O)(=O)c4ccccc4)cc3)nc12	none (no result: CDC25B CDK2 inh)
O=C(Nc1ccc(F)cc1)c1ccc(Cn2nc(N3CCN(c4ccc(F)cc4)CC3)ccc2=O)o1	none (no result: CDC25B CDK2 inh)
O=C(O)c1cccc(O)c1O	TAR Tat displ 9.56 (no result: CDC25B CDK2 inh)
O=C1Cc2cc(S(=O)(=O)NCc3ccccc3)ccc2N1	none (no result: CDC25B CDK2 inh)
N#CC1=C2SCN(c3ccc(F)cc3)CN2C(=O)CC1c1c(F)cccc1Cl (stereo not drawn)	none
CCS(=O)(=O)c1oc(-c2ccc(F)cc2)nc1S(=O)(=O)c1ccc(Cl)cc1	none
Cc1c([N+](=O)[O-])sc2nc[nH]c(=O)c12	TAR Tat displ 11
Clc1ccccc1/C=C/c1nn2c(-c3ccco3)nnc2s1	TAR Tat displ 19
O=C(c1cccc(NC2=NC3CS(=O)(=O)CC3S2)c1)N1CCN(c2ccccc2)CC1 (stereo not drawn)	none
CCc1cc2c3c([nH]c2cc1S(=O)(=O)Nc1ccc(F)cc1F)CCCC3=O	none (no result: CDC25B CDK2 inh)
O=c1c(O)c(-c2cc(O)c(O)c(O)c2)oc2cc(O)ccc12	TAR Tat displ 19 (no result: CDC25B CDK2 inh)
CC1=C(C(=O)NCCN(CC(C)C)CC(C)C)C2(CCCCC2)OC1=O	none
Cc1ccc(C(=O)Nc2ccc(S(=O)(=O)O)c3cc(S(=O)(=O)O)cc(S(=O)(=O)O)c23)cc1NC(=O)c1cccc(NC(=O)Nc2cccc(C(=O)Nc3cc(C(=O)Nc4ccc(S(=O)(=O)O)c5cc(S(=O)(=O)O)cc(S(=O)(=O)O)c45)ccc3C)c2)c1	CDC25B CDK2 inh 4.7
Cc1sc(NC(=O)c2ccc3c(c2)OCCO3)c(C(N)=O)c1C	none (no result: CDC25B CDK2 inh)
COc1ccc2nc(NC(=O)Nc3cc(Cl)c(OC)cc3OC)sc2c1	TAR Tat displ 5.3
O=C(O)c1ccccc1Nc1cccc2c1C(=O)c1cccc(Nc3ccccc3C(=O)O)c1C2=O	TAR Tat displ 19 (no result: CDC25B CDK2 inh)
CCOC(=O)N1CCN(c2cc(NCCCC(=O)O)c3c4c(onc24)-c2ccccc2C3=O)CC1	none
CCOc1ccc2ncc(S(=O)(=O)c3ccc(C)cc3)c(N3CCOCC3)c2c1	none
Cc1nc(N=Nc2ccc(C(=O)O)cc2)c(COP(=O)(O)O)c(C=O)c1O	none (no result: TAR Tat displ)
COc1ccccc1-c1noc2ncnc(NC(C)C)c12	none (no result: CDC25B CDK2 inh)
O=C(CSc1nc2c(c(=O)[nH]1)CCCC2)Nc1ccccc1F	TAR Tat displ 14.6
COc1ccc(C2C=C(C(=O)O)Nc3nnnn32)cc1Br (stereo not drawn)	none (no result: CDC25B CDK2 inh)
O=c1cc(CSc2ccc(Cl)cc2)[nH]n1-c1ccccc1	none
